Assay results reported in PubChem BioAssay (NCATS).
Results filed as inconclusive are left out. Calls of active or inactive are those of the source. Unless noted, calls come from the whole dose curve; as a rule, active = well fitted curve in the direction sought with a large enough effect; inconclusive = small, poorly fitted or top-dose-only effect, or another doubt; inactive = no such curve, though single readings can be large; an effect the other way counts as inactive or inconclusive.

Key:
[1] = target: Guanine nucleotide-binding protein G(i) subunit alpha-1 (Homo sapiens) (UniProt P63096); assay: qHTS Assay for Inhibitors of RGS12 GoLoco Motif Activity (Green Fluorophore) (AID 879);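 note: 0% = labeled peptide with Gαi1 and full inhibition = labeled peptide alone without protein; negative values mean loss of peptide binding seen as reduced polarization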
Chain of Guanine nucleotide-binding protein G(i) subunit alpha-1 (Homo sapiens) (P63096 whole entry, looked up): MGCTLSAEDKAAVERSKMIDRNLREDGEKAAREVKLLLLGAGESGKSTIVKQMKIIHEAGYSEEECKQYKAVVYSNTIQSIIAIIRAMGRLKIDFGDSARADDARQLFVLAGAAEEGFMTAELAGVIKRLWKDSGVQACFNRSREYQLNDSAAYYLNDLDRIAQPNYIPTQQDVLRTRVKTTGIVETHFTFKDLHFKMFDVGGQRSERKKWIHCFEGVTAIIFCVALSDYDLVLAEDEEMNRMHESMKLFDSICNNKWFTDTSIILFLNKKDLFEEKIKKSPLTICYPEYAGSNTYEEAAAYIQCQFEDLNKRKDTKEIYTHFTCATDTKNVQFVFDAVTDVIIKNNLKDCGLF
Outline: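 A drop in FITC polarization marked displacement of the FITC-tagged RGS12 GoLoco peptide (10 nM) from Gαi1 (50 nM). Compounds were incubated 10 min at room temperature in Tris pH 7.5 buffer containing 150 mM NaCl, 0.1 mM GDP and 0.05% NP40; unlabeled peptide titration served as control.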

[2] = target: Cytochrome P450 3A4 (Homo sapiens) (UniProt P08684); assay: qHTS Assay for Activators of Cytochrome P450 3A4 (AID 885); note: nearly all actives have a fitted effect of over 65% in size
Chain of Cytochrome P450 3A4 (Homo sapiens) (P08684 whole entry, looked up): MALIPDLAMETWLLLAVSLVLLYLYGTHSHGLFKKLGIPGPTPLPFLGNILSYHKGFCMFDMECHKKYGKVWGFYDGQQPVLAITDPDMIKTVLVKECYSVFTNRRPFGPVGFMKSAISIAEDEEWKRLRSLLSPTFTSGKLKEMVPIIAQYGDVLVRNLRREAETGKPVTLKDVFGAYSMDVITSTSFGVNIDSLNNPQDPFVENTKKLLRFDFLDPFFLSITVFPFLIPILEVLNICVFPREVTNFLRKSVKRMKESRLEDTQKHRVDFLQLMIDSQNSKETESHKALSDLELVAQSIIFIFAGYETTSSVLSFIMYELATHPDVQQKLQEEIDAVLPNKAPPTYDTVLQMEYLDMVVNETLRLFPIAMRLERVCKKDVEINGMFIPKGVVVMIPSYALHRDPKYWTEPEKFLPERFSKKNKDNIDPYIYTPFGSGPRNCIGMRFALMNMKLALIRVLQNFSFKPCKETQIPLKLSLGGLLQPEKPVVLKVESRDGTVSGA
Outline: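 CYP3A4 activity: Luciferin-PPXE O-dealkylation, 25uM substrate, 200mM KPO4, RT throughout. Read-out is luciferase luminescence; higher values reflect activation.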

[3] = Confirmation and Secondary Assay for Modulators of Hemoglobin Beta Chain Splicing at IVS2 654 locus (AID 910);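 note: HeLa cells stably carrying EGFP split by mutant beta-globin IVS2-654 intron; per-well total GFP intensity by laser scanning cytometry after 2-day treatment; % of control where 0% means no effect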
Outline: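 Readout: per-well total peak green fluorescence (488 nm ex, 500–520 nm em) from objects 5–250 µm, reflecting correct splicing of an EGFP-654 reporter. Compounds were applied for 2 days at 37 °C to overnight-plated HeLa EGFP-654 cells; controls were DMSO and 500 nM IVS2-654 PNA.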

[4] = qHTS Assay for Identification of Small Molecule Agonists for Thrombopoietin (TPO) Signaling Pathway (AID 917); note: % is set by controls: 0 for no effect and ±100 for the full control effect
Outline: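 Cell-based luciferase reporter screen. Mouse Ba/F3 line stably expressing human TPO receptor; IL-3 removed overnight before plating. Co-treatment with compound and EC50 TPO (26 pM), 24 hrs at 37 C, then luminescence.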

[5] = Confirmation and Secondary Assay for Modulators of Hemoglobin Beta Chain Splicing at IVS2 705 locus (AID 930);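 note: HeLa cells stably expressing the EGFP-705 splicing reporter; GFP fluorescence per well restored by corrected splicing of the IVS2-705 intron in EGFP; series mostly up to about 46 µM; % of control where 0% means no effect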
Outline: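 HeLa EGFP-705 reporter; 500 cells/well, o/n 37C 5% CO2; cpd 2 d; 488 ex/500-520 em laser scan; total peak GFP intensity/well. Ref: 500 nM […] antisense PNA.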

[6] = target: Muscarinic acetylcholine receptor M1 (Rattus norvegicus) (UniProt P08482); assay: qHTS Assay for Antagonists of Acetylcholine Muscarinic M1 Receptor: Measurement of IP-One Response (AID 944); note: nearly all actives have a fitted effect of over 75% in size
Chain of Muscarinic acetylcholine receptor M1 (Rattus norvegicus) (P08482 whole entry, looked up): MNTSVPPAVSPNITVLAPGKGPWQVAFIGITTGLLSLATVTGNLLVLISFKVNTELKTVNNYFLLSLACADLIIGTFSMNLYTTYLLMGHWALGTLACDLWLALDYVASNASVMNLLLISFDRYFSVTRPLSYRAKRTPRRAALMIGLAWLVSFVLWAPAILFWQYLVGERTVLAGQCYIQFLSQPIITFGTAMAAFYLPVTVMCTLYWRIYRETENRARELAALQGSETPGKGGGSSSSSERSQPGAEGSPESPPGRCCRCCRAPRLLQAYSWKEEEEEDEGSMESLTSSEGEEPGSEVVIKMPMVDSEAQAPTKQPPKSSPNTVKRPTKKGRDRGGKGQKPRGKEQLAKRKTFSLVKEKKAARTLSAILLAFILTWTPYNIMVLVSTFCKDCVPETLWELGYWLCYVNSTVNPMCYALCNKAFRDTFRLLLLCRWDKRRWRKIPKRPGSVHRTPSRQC
Outline: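 IP1 accumulation measured via TR-FRET between d2-IP1 and Eu-cryptate anti-IP1 antibody after carbachol (200 nM, EC80) stimulation for 30 min; rat M1-transfected CHO cells received compound 10 min before agonist.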

[7] = target: Cytochrome P450 2C9 (Homo sapiens) (UniProt P11712); assay: qHTS Assay for Inhibitors and Substrates of Cytochrome P450 2C9 (AID 883); note: nearly all actives have a fitted effect of over 60% in size; note: potency is the fitted concentration of half-maximal effect; for activity change, negative = inhibition: % is set by controls: 0 for no effect and ±100 for the full control effect
Chain of Cytochrome P450 2C9 (Homo sapiens) (P11712 whole entry, looked up): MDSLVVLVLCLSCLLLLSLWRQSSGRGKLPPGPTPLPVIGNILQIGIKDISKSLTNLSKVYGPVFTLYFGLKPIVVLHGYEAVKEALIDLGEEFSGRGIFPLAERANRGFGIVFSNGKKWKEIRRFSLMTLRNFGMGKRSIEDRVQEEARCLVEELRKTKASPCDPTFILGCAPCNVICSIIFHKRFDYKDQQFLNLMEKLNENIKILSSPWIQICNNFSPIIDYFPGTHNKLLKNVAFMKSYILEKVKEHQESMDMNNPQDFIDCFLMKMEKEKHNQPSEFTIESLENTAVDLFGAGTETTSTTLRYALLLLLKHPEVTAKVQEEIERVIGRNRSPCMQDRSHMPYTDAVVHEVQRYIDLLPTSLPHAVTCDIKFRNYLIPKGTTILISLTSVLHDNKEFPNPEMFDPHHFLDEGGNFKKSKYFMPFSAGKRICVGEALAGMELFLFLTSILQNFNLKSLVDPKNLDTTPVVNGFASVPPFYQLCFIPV
Outline: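 Luminescent read-out of deoxyluciferin hydroxylation, normalized to 57uM sulphaphenazole (AC100). Reaction: 10nM enzyme, 100uM Luciferin-H (equal to KM), 25mM KPO4, 10 min compound preincubation, then 60 min with NADPH regeneration, both at 37C.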

[8] = target: Cytochrome P450 2D6 (Homo sapiens) (UniProt P10635); assay: qHTS Assay for Inhibitors and Substrates of Cytochrome P450 2D6 (AID 891); note: nearly all actives have a fitted effect of over 60% in size; note: potency is the fitted concentration of half-maximal effect;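 for activity change, negative = inhibition: luciferin methyl ether substrate demethylated by CYP2D6 with NADPH regeneration; % is set by controls: 0 for no effect and ±100 for the full control effect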
Chain of Cytochrome P450 2D6 (Homo sapiens) (P10635 whole entry, looked up): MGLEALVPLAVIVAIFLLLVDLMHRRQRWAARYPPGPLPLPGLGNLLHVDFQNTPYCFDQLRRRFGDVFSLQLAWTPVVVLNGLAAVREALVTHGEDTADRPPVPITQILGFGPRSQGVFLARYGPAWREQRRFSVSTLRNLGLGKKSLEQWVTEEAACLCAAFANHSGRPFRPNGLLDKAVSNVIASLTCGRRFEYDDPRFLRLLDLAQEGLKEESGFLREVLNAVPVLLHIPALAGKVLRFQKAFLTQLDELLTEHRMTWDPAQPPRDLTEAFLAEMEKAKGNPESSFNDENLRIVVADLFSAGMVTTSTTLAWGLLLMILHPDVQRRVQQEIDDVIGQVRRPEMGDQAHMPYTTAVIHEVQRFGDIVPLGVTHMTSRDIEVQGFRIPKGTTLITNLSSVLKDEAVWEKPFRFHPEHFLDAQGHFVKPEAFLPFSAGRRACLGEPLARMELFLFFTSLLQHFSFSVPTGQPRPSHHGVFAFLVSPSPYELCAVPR
Outline: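 Luminescent read-out of luciferin formed by 5 nM human CYP2D6 demethylating 30 uM Luciferin-ME EGE (Km level) over 60 min at room temperature after NADPH regeneration addition. Data normalized to full inhibition by 1.43 uM quinidine.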

[9] = Cellular Toxicity (caspase-3) H-4-II-E (AID 663); conditions: Potency: caspase-3 activation; note: potency is the fitted concentration of half-maximal effect;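 for caspase-3 activation: cells exposed to compound for 16 hr before readout; 0% = DMSO basal and 100% = 100 µM tamoxifen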
Outline: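 Caspase 3/7 activation measured by luminescent aminoluciferin substrate cleavage after 16 hr compound treatment of H-4-II-E cells in complete medium. Increase normalized between DMSO (basal) and 100 uM tamoxifen (100%); Hill-equation AC50 from concentration-response.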

[10] = Cellular Toxicity (caspase-3) Hek293 (AID 664);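 note: cells exposed to compound for 16 h at 37 °C before readout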
Outline: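 Concentration-response qHTS: caspase 3/7 activation measured by luminescent aminoluciferin substrate cleavage after 16 h compound exposure of Hek 293 cells. AC50 from Hill equation, with DMSO as basal and 100 uM tamoxifen as 100%.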

[11] = Cellular Toxicity (caspase-3) N2a (AID 665); conditions: Potency: caspase-3 activation;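 note: compound exposure lasted 16 h at 37 °C before readout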; note: potency is the fitted concentration of half-maximal effect
Outline: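 Caspase-3/7 activation measured as luminescence from Caspase-Glo reagent (1 h, room temperature) after 16 h compound exposure of mouse N2a cells. AC50 values from Hill-equation concentration-response, scaled between DMSO and 10 uM staurosporine.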

[12] = Cellular Toxicity (caspase-3) NIH 3T3 (AID 666);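 note: caspase signal read after 16 h compound exposure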; note: potency is the fitted concentration of half-maximal effect;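 for caspase-3 activation: 0% = DMSO basal and 100% = 100 µM tamoxifen stimulation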
Outline: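 Caspase-Glo 3/7 luminescence reported caspase activation in 1000 NIH 3T3 cells/well after 16 h compound exposure at 37 C. DMSO set basal and 100 uM tamoxifen set 100% stimulation; concentration-response modeled with the Hill equation for AC50.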

[13] = Cellular Toxicity (caspase-3) Renal Proximal Tubule (AID 667);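 note: cells exposed to compound for 16 hours at 37 °C before detection; 0% = DMSO basal and 100% = 10 µM staurosporine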
Outline: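 AC50 derived by standard Hill fit of concentration-response data, normalized between DMSO basal and 10 uM staurosporine as 100% stimulation. Cells: primary rat kidney proximal tubule, 16 h treatment at 37 °C.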

[14] = Cell Viability - LYMP2-001 (AID 921); note: nearly all actives have a fitted effect of over 70% in size; note: potency is the fitted concentration of half-maximal effect
Outline: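 Steps: seed 2500 lymphoblastoid cells/well; 5 hr, 37 C; add compound; 24 hr, 37 C; CellTiter-Glo reagent, 30 min room temperature; read luminescence. Concentration-response modeled by Hill equation for AC50.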

[15] = qHTS Assay for Identification of Small Molecule Antagonists for NFkB Signaling Pathway (AID 895; active = well fitted inhibition curve with a large enough effect in the signal ratio, with a control signal flat, not every such curve was filed as active; the % refers to the signal ratio; note: potency is the fitted concentration of half-maximal effect; for activity change, negative = inhibition: % is set by controls: 0 for no effect and ±100 for the full control effect)
Outline: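 Beta-lactamase reporter read-out (460 and 530 nm emission ratio, 405 nm excitation, 2 hrs substrate loading RT) after 5 hr stimulation with 10 pM TNF alpha in compound-treated NFkB-bla ME-180 cells in low-serum medium.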

[16] = target: Cytochrome P450 2C19 (Homo sapiens) (UniProt P33261); assay: qHTS Assay for Inhibitors and Substrates of Cytochrome P450 2C19 (AID 899); note: % is set by controls: 0 for no effect and ±100 for the full control effect; nearly all actives have a fitted effect of over 60% in size
Chain of Cytochrome P450 2C19 (Homo sapiens) (P33261 whole entry, looked up): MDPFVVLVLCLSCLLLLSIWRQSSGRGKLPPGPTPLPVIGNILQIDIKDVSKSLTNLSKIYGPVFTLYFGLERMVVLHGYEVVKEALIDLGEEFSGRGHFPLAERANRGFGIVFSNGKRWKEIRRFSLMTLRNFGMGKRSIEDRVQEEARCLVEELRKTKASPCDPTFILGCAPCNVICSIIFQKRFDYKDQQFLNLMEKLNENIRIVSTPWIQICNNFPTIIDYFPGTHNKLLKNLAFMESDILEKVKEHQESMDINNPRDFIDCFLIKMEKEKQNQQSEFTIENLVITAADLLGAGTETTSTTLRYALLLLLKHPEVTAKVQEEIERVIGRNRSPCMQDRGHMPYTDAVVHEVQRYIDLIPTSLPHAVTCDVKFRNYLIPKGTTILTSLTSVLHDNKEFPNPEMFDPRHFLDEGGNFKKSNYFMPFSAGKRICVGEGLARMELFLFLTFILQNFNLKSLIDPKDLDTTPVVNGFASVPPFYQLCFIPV
Outline: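 Luminescence readout of luciferin formed from 10uM Luciferin-H EGE (KM level) by 5 nM CYP2C19 in 50mM KPO4. 60 min NADPH-driven reaction at 37C after 10 min compound preincubation; data scaled to 57uM ketoconazole inhibition.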

[17] = qHTS Assay for Identification of Small Molecule Antagonists for Thrombopoietin (TPO) Signaling Pathway (AID 918); conditions: TPO-dependent cell signaling reporter, antagonist mode; note: potency is the fitted concentration of half-maximal effect; nearly all actives have a fitted effect of over 60% in size
Outline: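 Inhibition read as reduced luciferase luminescence after 24 h at 37 C in IL-3-deprived Ba/F3 cells carrying human TPO receptor and GPIIb-promoter reporter, stimulated with 26 pM TPO (final, its EC50) alongside compound.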

[18] = target: Muscarinic acetylcholine receptor M1 (Rattus norvegicus) (UniProt P08482); assay: qHTS Assay for Antagonists of Acetylcholine Muscarinic M1 Receptor: Kinetic Measurement of Intracellular Calcium Response (AID 943);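 note: Fluo-4 calcium signal as peak divided by basal fluorescence over 4 min; series mostly up to about 35 µM; nearly all actives have a fitted effect of over 75% in size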
Outline: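 Antagonism measured as reduction of carbachol-evoked (EC80, 100 nM final) calcium flux in rat M1-CHO cells after 10 min compound exposure. Fluo-4 signal read kinetically; ratio of maximal to basal fluorescence.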

O=C(O)c1cc2cc(Cc3cccnc3)ccc2o1
inactive: outcome [1] | Potency [2] | outcome [3] | outcome [4] | outcome [5] | Potency [6]

CNCCC=C1c2ccccc2CCc2ccccc21
active: Potency [8] 3.16 µM
inactive: outcome [1] | activity change, negative = inhibition [7] -6.44% [at 11.4 µM] | Potency [2] | outcome [3] | outcome [5]

CN(C)/N=N/c1nc[nH]c1C(N)=O
inactive: Potency [9] | outcome [10] | Potency [11] | Potency [12] | outcome [13] | outcome [3] | Potency [14]

CC(O)C(=O)O (stereo not given)
inactive: Potency [9] | outcome [10] | Potency [11] | Potency [12] | outcome [13] | Potency [14]

Oc1ccc(O)cc1
active: Potency [15] 10 µM | Potency [17] 12.6 µM | Potency [14] 25.1 µM
inactive: outcome [10] | Potency [11] | outcome [13] | outcome [1] | Potency [7] | Potency [2] | Potency [8] | Potency [16] | outcome [5] | outcome [18]

O=c1ccc2ccccc2o1
inactive: Potency [9] | outcome [10] | Potency [11] | Potency [12] | outcome [13] | outcome [3] | Potency [14]

C=C(CC)C(=O)c1ccc(OCC(=O)O)c(Cl)c1Cl
active: Potency [7] 0.631 µM | Potency [14] 50.1 µM
inactive: Potency [9] | outcome [10] | Potency [11] | Potency [12] | outcome [13] | outcome [3]

COc1cccc2c1C(=O)c1c(O)c3c(c(O)c1C2=O)C[C@@](O)(C(=O)CO)C[C@@H]3O[C@H]1C[C@H](N)[C@H](O)[C@H](C)O1
active: Potency [9] 31.6 µM | Potency [11] 3.16 µM | Potency [12] 0.398 µM | Potency [14] 0.501 µM
inactive: outcome [10] | outcome [13] | Potency [2]

C=CCc1ccc(O)c(OC)c1
inactive: Potency [9] | outcome [10] | Potency [11] | Potency [12] | outcome [13] | outcome [3] | Potency [14]

Nc1ccc(C(=O)O)cc1
inactive: Potency [9] | outcome [10] | Potency [11] | Potency [12] | outcome [13] | outcome [3] | Potency [14]

C[C@]12CC[C@@H]3c4ccc(O)cc4CC[C@H]3[C@@H]1CC[C@@H]2O
inactive: Potency [9] | outcome [10] | Potency [11] | Potency [12] | outcome [13] | outcome [1] | outcome [4]

Oc1cc(O)c2c(c1)O[C@H](c1ccc(O)c(O)c1)[C@H](O)C2
inactive: outcome [1] | Potency [2] | outcome [4] | outcome [18] | Potency [6]

N[C@@H](Cc1cnc[nH]1)C(=O)O
inactive: outcome [1] | Potency [2] | Potency [15] | outcome [4] | outcome [18] | Potency [6]

CC/C(=C(/CC)c1ccc(O)cc1)c1ccc(O)cc1
inactive: Potency [9] | outcome [10] | Potency [11] | Potency [12] | outcome [13] | outcome [3] | Potency [14]

O=C1CCC(c2ccc(-n3ccnc3)cc2)=NN1
inactive: outcome [1] | Potency [2] | outcome [4] | outcome [18] | Potency [6]
active: Potency [8] 2.51 µM

COc1cccc2c1C(=O)c1c(O)c3c(c(O)c1C2=O)C[C@@](O)(C(C)=O)C[C@@H]3O[C@H]1C[C@H](N)[C@H](O)[C@H](C)O1
active: Potency [9] 12.6 µM | Potency [11] 3.98 µM | Potency [12] 31.6 µM | Potency [14] 1.58 µM
inactive: Potency [2] | Potency [8]

NC(=NCCCCCCN=C(N)/N=C(\N)Nc1ccc(Cl)cc1)/N=C(\N)Nc1ccc(Cl)cc1
inactive: Potency [9] | outcome [10] | Potency [11] | Potency [12] | outcome [13] | Potency [2] | outcome [3]
active: Potency [8] 7.94 µM | Potency [14] 39.8 µM

Oc1ccc(Cl)cc1Sc1cc(Cl)ccc1O
inactive: Potency [9] | outcome [10] | Potency [11] | Potency [12] | outcome [13]

Oc1c(I)cc(Cl)c2cccnc12
inactive: Potency [9] | outcome [10] | Potency [11] | outcome [13] | outcome [3]
active: Potency [12] 12.6 µM | Potency [14] 39.8 µM

CCCC1O[C@@H]2C[C@H]3[C@@H]4CCC5=CC(=O)C=C[C@]5(C)[C@H]4[C@@H](O)C[C@]3(C)[C@]2(C(=O)CO)O1 (stereo not given in full)
inactive: outcome [1] | Potency [2]

CCCCCCc1ccc(O)cc1O
inactive: Potency [9] | outcome [10] | Potency [11] | Potency [12] | outcome [13] | outcome [3] | Potency [14] | outcome [5]

O=C1OC(c2ccc(O)cc2)(c2ccc(O)cc2)c2ccccc21
inactive: Potency [9] | outcome [10] | Potency [11] | Potency [12] | outcome [13] | Potency [2] | outcome [3] | Potency [14]
